“And” between values parts separate entries of the source, which are not always exact repeats. Equal values may be shown once. Where a name gives a salt, the structure may show the parent alone.

The subject of the assay is K562. Kind of assay: cell viability relative to vehicle control; higher = less cytotoxic. The following applies: 10 µM; SRSF2 genotype: SRSF2 P95H/wt. A digest of the protocol:
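Screening covered the Selleck bioactive, kinase and epigenetic probe libraries, less identity-inconsistent compounds, on CRISPR-edited mutant clones and isogenic wild-type clones of four leukaemia lines. Cells, at 2000 per well in 50 µL medium, received a single 10 µM acoustically dispensed dose. After 48 h the supernatant was removed and CellTiter-Glo luminescence was read. Viability was analysed in Genedata Screener as percent of the on-plate vehicle control.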
On to `O=C(O)c1cc(=O)c2c(OCC(O)COc3cccc4oc(C(=O)O)cc(=O)c34)cccc2o1` [Disodium Cromoglycate], for which the cell viability (in general, a read-out of living cells in per cent, often relative to untreated cells) came out at 93.6%.
Under `Nc1nc2c(ncn2[C@@H]2O[C@H](CO)[C@@H](O)[C@H]2O)c(=O)[nH]1` [Guanosine] stands 87.3% and 93.1%; under `CN(C/C=C/C#CC(C)(C)C)Cc1cccc2ccccc12` [Terbinafine], 99.7% and 97.5%.
As to `NCC(=O)CCC(=O)O` [5-Aminolevulinic acid hydrochloride], the cell viability was 94.7% and 105%.
The same measure for `CN(C)CC(c1ccc(O)cc1)C1(O)CCCCC1` (stereo not given) [Desvenlafaxine]: 96.7% and 97.5%.
The same measure for `COc1cc(O)c2c(=O)cc(-c3ccc(O)c(O)c3)oc2c1` [Hydroxygenkwanin]: 85.2% and 89.8%.
As to `C[C@H](CC[C@@H](O[C@@H]1O[C@H](CO[C@@H]2O[C@H](CO)[C@@H](O)[C@H](O)[C@H]2O)[C@@H](O)[C@H](O)[C@H]1O[C@@H]1O[C@H](CO)[C@@H](O)[C@H](O)[C@H]1O)C(C)(C)O)[C@H]1CC[C@@]2(C)[C@@H]3CC=C4[C@@H](CC[C@H](O[C@@H]5O[C@H](CO[C@@H]6O[C@H](CO)[C@@H](O)[C@H](O)[C@H]6O)[C@@H](O)[C@H](O)[C@H]5O)C4(C)C)[C@]3(C)[C@H](O)C[C@]12C` [Mogroside V], the cell viability is 94.9% and 96.3%.
The same measure for `COC(=O)c1ccc2c(c1)[nH]c1ncnc(NCCCN3CCCCC3)c12`: 78.5% and 68.9%; for `O=C(CSc1nc2c(c(=O)n1-c1ccccc1)SCC2)Nc1ccc(-c2ccccc2)cn1`: 88.8% and 93.3%; for `COc1cc2c(cc1OC(C)C)[C@H](c1ccc(Cl)cc1)N(c1ccc(N(C)C[C@H]3CC[C@H](N4CCN(C)C(=O)C4)CC3)cc1)C(=O)C2`: 68.8% and 72.1%.
Under `O=C(O)Cn1nnc(-c2cc(N3CCC(Oc4cc(F)ccc4Br)CC3)no2)n1` stands 106% and 102%.
The same measure for `CCCCCCCCCCCCCCCC(=O)O[C@@H]1[C@@H](O)[C@@H](O)[C@@H]([C@H](NC(=O)[C@@H]2C[C@@H](CCC)CN2C)[C@H](C)Cl)O[C@@H]1SC` [Clindamycin palmitate HCl]: 90.7% and 98.9%; for `O=C(/C=C/c1ccccc1)OCc1ccccc1` [Benzyl cinnamate]: 101% and 100%.
For the compound `O=S(=O)(c1ccccc1)c1cnc2c(N3CCNCC3)cccc2c1`, the cell viability came to 93.9%.
The same measure for `CCn1cc(C(=O)O)c(=O)c2cc(F)c(N3CCNCC3)cc21` [Norfloxacin (Norxacin)]: 91.3% and 98.8%; for `C[C@@H]1CC[C@@]2(OC1)O[C@H]1C[C@H]3[C@@H]4CC=C5C[C@@H](O[C@@H]6O[C@H](CO)[C@@H](O)[C@H](O)[C@H]6O[C@@H]6O[C@@H](C)[C@H](O)[C@@H](O)[C@H]6O)CC[C@]5(C)[C@H]4CC[C@]3(C)[C@@]1(O)[C@@H]2C` [Polyphyllin VI]: 0.36% and 0.31%.
The same measure for `Cc1ccnc(NS(=O)(=O)c2ccc(N)cc2)n1` [Sulfamerazine]: 99.9% and 106%.
The same measure for `COC(=O)c1ccco1` [Methyl furan-2-carboxylate]: 108% and 99.5%.
`COc1cc2c(cc1O)C[C@H]1c3cc(O)c(OC)cc3CC[N+]1(C)C2` (stereo not given in full) [Phellodendrine chloride]: the cell viability was 92.6% and 101%.
The same measure for `COc1cc2c(Nc3ccc(NC(=O)c4ccccc4)cc3)ncnc2cc1OCCCN1CCOCC1`: 67.2% and 92%; for `CC(C)c1ccc(C=O)cc1` [4-Isopropylbenzaldehyde]: 94.1% and 90.8%.
The same measure for `C[C@]12CC[C@@H]3c4ccc(O)cc4CC[C@H]3[C@@H]1CC[C@@H]2O` [Estradiol]: 97% and 94.8%.
The same measure for `CC[C@@H](CO)NCCN[C@@H](CC)CO` [Ethambutol HCl]: 99.5% and 99.3%; for `O=C(O)C(Cc1c[nH]c2ccccc12)N1C(=O)c2ccccc2C1=O` (stereo not given): 104% and 96.9%; for `Cc1nc(-c2cn3c(n2)-c2ccc(-c4cnn(C(C)(C)C(N)=O)c4)cc2OCC3)n(C(C)C)n1`: 74.5% and 79.4%.
For the compound `COc1cc2nccc(Oc3ccc(NC(=O)C4(C(=O)Nc5ccc(F)cc5)CC4)cc3)c2cc1OC`, the cell viability was 9.94% and 12.3%.
Under `O=C1c2c(O)cc(O)cc2O[C@H](c2cc(O)c(O)c(O)c2)[C@H]1O` [Dihydromyricetin (Ampeloptin)] stands 111% and 107%.
The same measure for `NC(=O)/C(=C/n1cnc(-c2cc(C(F)(F)F)cc(C(F)(F)F)c2)n1)c1cncnc1`: 3.74% and 12.7%.
On to `O=C(c1ccccc1)c1ccc2nc(NC(=O)c3csc(C4CCN(c5ncnc6ccsc56)CC4)n3)[nH]c2c1`, for which the cell viability is 45.4% and 37.5%.
The same measure for `C[C@H]1C[C@H]2[C@@H]3CCC4=CC(=O)C=C[C@]4(C)[C@H]3C(=O)C[C@]2(C)[C@@]1(O)C(=O)CO` [Betapar (Meprednisone)]: 98.4% and 97.3%; for `COc1ccc(CCCOC(Cn2ccnc2)c2ccc(OC)cc2)cc1` (stereo not given): 16.1% and 28.8%; for `COC(=O)N[C@H](C(=O)N1CCC[C@H]1C(=O)Nc1ccc([C@@H]2CC[C@@H](c3ccc(NC(=O)[C@@H]4CCCN4C(=O)[C@@H](NC(=O)OC)C(C)C)cc3)N2c2ccc(C(C)(C)C)cc2)cc1)C(C)C` [Ombitasvir(ABT-267)]: 83.3% and 81.3%.
The same measure for `CC1=CC(=O)c2ccccc2C1=O` [Menadione]: 95.2% and 95.7%; for `COc1cc(F)c(C(C)C)cc1-c1ccc(C(F)(F)F)cc1CN1C(=O)O[C@H](c2cc(C(F)(F)F)cc(C(F)(F)F)c2)[C@@H]1C` [Anacetrapib (MK-0859)]: 97.5% and 95.6%.
Consider `CN(CC(=O)N(Cc1ccc(C2CCCCC2)cc1)c1ccc(C(=O)O)cc1)S(=O)(=O)c1c(F)c(F)c(F)c(F)c1F`, for which the cell viability is 10.6% and 6.35%.
The same measure for `C#C[C@]1(O)CC[C@H]2[C@@H]3CCC4=CC(=O)CC[C@@H]4[C@H]3C(=C)C[C@@]21CC` [Etonogestrel]: 82.9% and 75.4%; for `O=C(N/N=C/c1ccc(O)c(O)c1)c1cc2ccccc2cc1O` [Dynasore]: 88.5% and 89.6%; for `CC(C)Oc1ccc2c(=O)c(-c3ccccc3)coc2c1` [Ipriflavone]: 88.2% and 88.5%.
The same measure for `CNC(=O)c1ccccc1Sc1ccc2c(/C=C/c3ccccn3)n[nH]c2c1` [Axitinib]: 8.75% and 13.3%; for `CC1=C(C(=O)Nc2ccc3[nH]ncc3c2)C(c2ccc(F)cc2)NC(=O)N1` (stereo not given): 101% and 97.9%.
